Records with an inconclusive call do not appear. Values without a mark were called inactive. Active and inactive are the calls of the source. Calls follow the shape of the dose curve; as a rule, active = well fitted curve in the direction sought with a large enough effect in the repeat runs; inconclusive = weak or mixed curves; inactive = no such curve, though single readings can be large; an effect the other way counts as inactive or inconclusive.
Molecular target: Cytochrome P450 2D6 (Homo sapiens) (UniProt P10635)
Sequence (P10635 whole entry, looked up): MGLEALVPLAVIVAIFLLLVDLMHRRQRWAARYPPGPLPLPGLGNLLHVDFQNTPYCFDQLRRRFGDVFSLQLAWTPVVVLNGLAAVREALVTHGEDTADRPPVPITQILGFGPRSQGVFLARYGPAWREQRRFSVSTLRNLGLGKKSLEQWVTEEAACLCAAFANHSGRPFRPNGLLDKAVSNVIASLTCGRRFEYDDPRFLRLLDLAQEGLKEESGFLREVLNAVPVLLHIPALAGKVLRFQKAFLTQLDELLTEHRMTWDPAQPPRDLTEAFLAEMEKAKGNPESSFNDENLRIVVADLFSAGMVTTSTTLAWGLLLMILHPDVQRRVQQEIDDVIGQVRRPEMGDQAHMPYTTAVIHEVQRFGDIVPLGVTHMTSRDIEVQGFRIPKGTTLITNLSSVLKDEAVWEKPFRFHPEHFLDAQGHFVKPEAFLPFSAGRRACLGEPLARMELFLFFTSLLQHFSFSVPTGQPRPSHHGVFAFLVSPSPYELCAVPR
Test: Cytochrome P450 Family 2 Subfamily D Member 6 (CYP2D6) small molecule antagonists: luciferase reporter qHTS assay (AID 1671196); also: nearly all actives have a fitted effect of over 50% in size
Conditions: P450-Glo CYP2D6 enzyme assay, luciferin luminescence, 1 h; series mostly up to 115 µM; activity change, negative = inhibition: at the top concentration
Procedure, shortened: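 Enzyme and proluciferin substrate were first combined with test chemical for 10 min at room temperature. Adding NADPH regeneration solution started a 1 h reaction, stopped with luciferin detection reagent and read by luminescence 20 min later.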
% is scaled to controls: 0 for no effect and ±100 for the full control effect; potency is read from the fitted curve at half-maximal effect.

| Structure (SMILES) | activity change, negative = inhibition [%] | Potency |
| --- | --- | --- |
| CC(C)COC(=O)/C=C/c1ccccc1 | -7.8 |  |
| Cc1nc2n(c(=O)c1CCN1CCC(C(=O)c3ccc(F)cc3)CC1)CCS2 |  | 0.49 µM (active) |
| CNC(=O)C(c1ccccc1)c1ccccc1 | -6.16 |  |
| CC(C)c1ccccc1O | -10.9 |  |
| CCCCC(CC)CNC(=O)CC(C)OC(=O)CCC(=O)O (stereo not drawn) |  | 17.4 µM (active) |
| C=CCOCC(O)CCl (stereo not drawn) | 1.61 |  |
| CCN(CCO)c1cccc(C)c1 | -25.4 |  |

Molecular target: Cytochrome P450 2C19 (Homo sapiens) (UniProt P33261)
Sequence (P33261 whole entry, looked up): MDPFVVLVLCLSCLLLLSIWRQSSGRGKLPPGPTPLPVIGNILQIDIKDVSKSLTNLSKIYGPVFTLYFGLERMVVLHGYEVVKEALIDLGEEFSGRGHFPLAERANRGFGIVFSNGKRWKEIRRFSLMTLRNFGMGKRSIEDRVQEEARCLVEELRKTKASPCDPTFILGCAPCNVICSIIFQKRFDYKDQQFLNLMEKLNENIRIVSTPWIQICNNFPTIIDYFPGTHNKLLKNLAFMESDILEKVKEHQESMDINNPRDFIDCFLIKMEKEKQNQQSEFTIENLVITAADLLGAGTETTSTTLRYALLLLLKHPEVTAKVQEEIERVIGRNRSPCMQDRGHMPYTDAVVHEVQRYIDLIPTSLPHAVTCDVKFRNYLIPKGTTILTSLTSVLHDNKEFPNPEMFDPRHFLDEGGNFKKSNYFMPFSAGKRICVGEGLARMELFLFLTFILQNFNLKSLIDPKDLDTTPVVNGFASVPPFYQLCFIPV
Test: Cytochrome P450 Family 2 Subfamily C Member 19 (CYP2C19) small molecule antagonists: luciferase reporter qHTS assay (AID 1671197); also: nearly all actives have a fitted effect of over 65% in size
Conditions: P450-Glo CYP2C19 enzyme, luciferin luminescence, 1 h; series mostly up to 115 µM; activity change, negative = inhibition: at the top concentration
Procedure, shortened: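 CYP2C19 P450-Glo, 1536-well qHTS. Cpd + enzyme/proluciferin substrate 10 min RT; + NADPH regen, 37C 1 h; stop with luciferin detection reagent, 20 min RT, luminescence (RLU). Pos ctrl ketoconazole.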

| Structure (SMILES) | Potency | activity change, negative = inhibition |
| --- | --- | --- |
| O=C(COCCOCCOCC(=O)Nc1c(I)cc(I)c(C(=O)O)c1I)Nc1c(I)cc(I)c(C(=O)O)c1I | 34.7 µM (active) |  |
| CCC(=O)OCCC(C)CCC=C(C)C (stereo not drawn) | 20 µM (active) |  |
| Cc1nc([N+](=O)[O-])cn1-c1ccc([N+](=O)[O-])cc1 |  | 28.2% [at 52.9 µM] |
| CCN(CCC#N)c1ccccc1 | 8.94 µM (active) |  |
| C=COCCOCCOC=C |  | -12% |
| CCOC(=O)CC#N | 39.5 µM (active) |  |
| CCOc1ccc(NC(=O)OC(C)C)cc1OCC | 71 µM (active) |  |
| CCOC(=O)C(=O)c1csc(NC=O)n1 |  | 12.9% [at 52.9 µM] |
| C=CCOc1c(Br)cc(Br)cc1Br | 7.96 µM (active) |  |
| CCN(CC)C(=O)C1CN2CCc3cc(OC)c(OC)cc3C2CC1OC(C)=O (stereo not drawn) |  | 18.7% [at 52.9 µM] |
| O=C(O)c1ccccc1C(=O)OCc1ccccc1 |  | 4.23% |
| CC1CCC(C(C)(C)S)C(=O)C1 (stereo not drawn) | 79.6 µM (active) |  |

Molecular target: Cytochrome P450 2C9 (Homo sapiens) (UniProt P11712)
Sequence (P11712 whole entry, looked up): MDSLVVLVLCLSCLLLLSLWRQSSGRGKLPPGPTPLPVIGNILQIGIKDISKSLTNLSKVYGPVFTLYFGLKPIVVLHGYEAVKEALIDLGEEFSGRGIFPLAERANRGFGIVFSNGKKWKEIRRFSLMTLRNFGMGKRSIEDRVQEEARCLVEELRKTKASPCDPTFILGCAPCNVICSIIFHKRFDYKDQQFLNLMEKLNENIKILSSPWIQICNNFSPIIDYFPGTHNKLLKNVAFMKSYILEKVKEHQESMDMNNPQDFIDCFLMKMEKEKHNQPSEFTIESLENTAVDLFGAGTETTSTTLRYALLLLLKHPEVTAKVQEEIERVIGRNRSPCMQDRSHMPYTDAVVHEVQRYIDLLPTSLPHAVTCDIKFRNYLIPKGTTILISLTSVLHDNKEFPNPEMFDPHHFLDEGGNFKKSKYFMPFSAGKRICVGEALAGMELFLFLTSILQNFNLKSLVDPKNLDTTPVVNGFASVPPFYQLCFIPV
Test: Cytochrome P450 Family 2 Subfamily C Member 9 (CYP2C9) small molecule antagonists: luciferase reporter qHTS assay (AID 1671198); also: nearly all actives have a fitted effect of over 50% in size
Conditions: P450-Glo CYP2C9 enzyme assay, luciferin luminescence; series mostly up to 115 µM; activity change, negative = inhibition: at the top concentration
Procedure, shortened: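 P450-Glo proluciferin substrate with CYP2C9 enzyme; 10 min RT preincubation, then NADPH regeneration 1 h at 37C; luciferin detection reagent 20 min RT, luminescence in relative luminescence units.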

| Structure (SMILES) | activity change, negative = inhibition | Potency |
| --- | --- | --- |
| O=C(COCCOCCOCC(=O)Nc1c(I)cc(I)c(C(=O)O)c1I)Nc1c(I)cc(I)c(C(=O)O)c1I | -8.52% [at 53 µM] |  |
| CCC(=O)OCCC(C)CCC=C(C)C (stereo not drawn) |  | 25.2 µM (active) |
| Cc1nc([N+](=O)[O-])cn1-c1ccc([N+](=O)[O-])cc1 | 1.14% [at 53 µM] |  |
| CCCO | -9.97% |  |
| C=CCOC(=O)c1ccc(C(=O)OCC=C)c(C(=O)OCC=C)c1 |  | 0.399 µM (active) |
| C=COCCOCCOC=C | -19% |  |
| CCCCCCCCCOCC1CO1 (stereo not drawn) |  | 82.8 µM (active) |
| CN(C1CCCCC1)S(=O)(=O)c1ccccc1N |  | 6.33 µM (active) |
| CCN(Cc1cccc(S(=O)(=O)O)c1)c1ccccc1 |  | 17.8 µM (active) |
| CCOc1ccc(NC(=O)OC(C)C)cc1OCC | -14.4% |  |
| CCOC(=O)C(=O)c1csc(NC=O)n1 | -2.65% [at 53 µM] |  |
| C=CCOc1c(Br)cc(Br)cc1Br |  | 8.94 µM (active) |
| CCN(CC)C(=O)C1CN2CCc3cc(OC)c(OC)cc3C2CC1OC(C)=O (stereo not drawn) | -13.2% [at 53 µM] |  |
| CC1CCC(C(C)(C)S)C(=O)C1 (stereo not drawn) |  | 39.9 µM (active) |
| Oc1ccccc1Cc1ccccc1O |  | 39.9 µM (active) |

Molecular target: Cytochrome P450 1A2 (Homo sapiens) (UniProt P05177)
Sequence (P05177 whole entry, looked up): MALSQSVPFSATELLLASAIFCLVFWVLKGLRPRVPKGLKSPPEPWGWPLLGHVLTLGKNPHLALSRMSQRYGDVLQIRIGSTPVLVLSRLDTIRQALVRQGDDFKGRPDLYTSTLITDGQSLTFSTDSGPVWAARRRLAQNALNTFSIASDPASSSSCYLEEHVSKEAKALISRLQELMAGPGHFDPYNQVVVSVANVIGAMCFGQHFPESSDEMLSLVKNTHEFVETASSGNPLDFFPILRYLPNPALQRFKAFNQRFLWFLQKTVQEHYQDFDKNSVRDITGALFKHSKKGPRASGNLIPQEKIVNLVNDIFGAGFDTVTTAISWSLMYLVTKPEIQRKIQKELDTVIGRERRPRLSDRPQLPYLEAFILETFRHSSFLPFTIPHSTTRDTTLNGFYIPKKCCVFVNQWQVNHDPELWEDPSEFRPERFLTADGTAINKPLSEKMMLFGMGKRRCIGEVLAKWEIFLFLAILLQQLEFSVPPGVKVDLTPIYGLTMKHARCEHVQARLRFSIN
Test: Cytochrome P450 Family 1 Subfamily A Member 2 (CYP1A2) small molecule antagonists: luciferase reporter qHTS assay (AID 1671199); also: nearly all actives have a fitted effect of over 50% in size
Conditions: P450-Glo CYP1A2 enzyme, luciferin luminescence, 1 h; series mostly up to 115 µM; activity change, negative = inhibition: at the top concentration
Procedure, shortened: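 Compounds were incubated with CYP1A2 and a luminogenic proluciferin substrate for 10 min at room temperature before the reaction was started with NADPH regeneration solution. After 1 h, detection reagent was added and light output, proportional to CYP activity, was recorded.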

| Structure (SMILES) | activity change, negative = inhibition | Potency |
| --- | --- | --- |
| O=C(COCCOCCOCC(=O)Nc1c(I)cc(I)c(C(=O)O)c1I)Nc1c(I)cc(I)c(C(=O)O)c1I | 9.06% [at 53 µM] |  |
| CCC(=O)OCCC(C)CCC=C(C)C (stereo not drawn) |  | 39.9 µM (active) |
| CC(C)COC(=O)/C=C/c1ccccc1 |  | 28.3 µM (active) |
| Cc1nc([N+](=O)[O-])cn1-c1ccc([N+](=O)[O-])cc1 | 0.227% [at 53 µM] |  |
| CCCO | -14.4% |  |
| CCN(CCC#N)c1ccccc1 |  | 31.7 µM (active) |
| C=CCOC(=O)c1ccc(C(=O)OCC=C)c(C(=O)OCC=C)c1 |  | 6.33 µM (active) |
| CC(=O)N1CCN(c2ccc(O)cc2)CC1 |  | 24.5 µM (active) |
| CCN(Cc1cccc(S(=O)(=O)O)c1)c1ccccc1 | 0.202% |  |
| CCOc1ccc(NC(=O)OC(C)C)cc1OCC |  | 5.03 µM (active) |
| CCCCC(CC)CNC(=O)CC(C)OC(=O)CCC(=O)O (stereo not drawn) | -19.5% [at 53 µM] |  |
| CCOC(=O)C(=O)c1csc(NC=O)n1 |  | 19.5 µM (active) |
| C=CCOc1c(Br)cc(Br)cc1Br |  | 2.83 µM (active) |
| CCN(CC)C(=O)C1CN2CCc3cc(OC)c(OC)cc3C2CC1OC(C)=O (stereo not drawn) | -3.6% [at 53 µM] |  |
| O=C(O)c1ccccc1C(=O)OCc1ccccc1 | -10.7% |  |
| CCN(CCO)c1cccc(C)c1 |  | 28.3 µM (active) |
| CC1CCC(C(C)(C)S)C(=O)C1 (stereo not drawn) | -9.42% |  |

Molecular target: Voltage-gated inwardly rectifying potassium channel KCNH2 (Homo sapiens) (UniProt Q12809)
Sequence (Q12809 whole entry, looked up): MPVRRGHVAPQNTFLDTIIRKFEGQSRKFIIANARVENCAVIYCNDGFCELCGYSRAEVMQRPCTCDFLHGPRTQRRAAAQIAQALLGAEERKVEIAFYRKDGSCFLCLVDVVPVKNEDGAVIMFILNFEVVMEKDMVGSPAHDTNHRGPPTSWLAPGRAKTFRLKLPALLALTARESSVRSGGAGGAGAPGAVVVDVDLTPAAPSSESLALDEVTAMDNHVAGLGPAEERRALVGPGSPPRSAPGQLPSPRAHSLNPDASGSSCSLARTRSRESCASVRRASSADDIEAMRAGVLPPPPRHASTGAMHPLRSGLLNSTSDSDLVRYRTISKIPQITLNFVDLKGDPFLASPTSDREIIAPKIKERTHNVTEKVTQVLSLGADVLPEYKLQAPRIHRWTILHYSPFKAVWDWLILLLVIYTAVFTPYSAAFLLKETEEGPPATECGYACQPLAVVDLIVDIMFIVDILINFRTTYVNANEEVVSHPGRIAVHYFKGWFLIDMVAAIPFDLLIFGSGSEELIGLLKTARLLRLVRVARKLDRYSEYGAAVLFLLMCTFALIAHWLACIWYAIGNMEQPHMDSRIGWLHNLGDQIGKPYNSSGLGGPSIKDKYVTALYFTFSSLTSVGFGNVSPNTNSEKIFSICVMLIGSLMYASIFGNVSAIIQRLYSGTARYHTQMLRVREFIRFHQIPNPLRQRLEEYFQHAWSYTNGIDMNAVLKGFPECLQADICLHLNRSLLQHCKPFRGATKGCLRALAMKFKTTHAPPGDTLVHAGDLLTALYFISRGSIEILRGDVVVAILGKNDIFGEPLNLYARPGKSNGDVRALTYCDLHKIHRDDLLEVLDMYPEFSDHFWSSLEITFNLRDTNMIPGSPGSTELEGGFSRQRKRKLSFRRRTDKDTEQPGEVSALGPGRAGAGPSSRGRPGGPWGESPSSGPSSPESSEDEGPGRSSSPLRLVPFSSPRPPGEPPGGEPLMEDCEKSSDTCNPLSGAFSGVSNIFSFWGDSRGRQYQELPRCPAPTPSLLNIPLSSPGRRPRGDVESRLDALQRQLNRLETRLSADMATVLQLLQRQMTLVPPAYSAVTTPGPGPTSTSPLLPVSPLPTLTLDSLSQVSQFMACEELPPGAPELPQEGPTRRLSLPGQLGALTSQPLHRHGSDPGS
Test: Human Ether-a-go-go-Related Gene (hERG) channel small molecule antagonists: fluorescence cell-based qHTS assay (AID 1671200); also: nearly all actives have a fitted effect of over 50% in size;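 as to activity change, negative = inhibition: hERG-expressing U2OS cells given a thallium stimulus after FluxOR II dye loading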
Conditions: hERG-U2OS cells, FluxOR thallium flux fluorescence; series mostly up to 76.8 µM; activity change, negative = inhibition: at the top concentration
Procedure, shortened: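 Thallium served as the potassium surrogate; its influx into dye-loaded U2OS cells carrying the channel was measured by fluorescence over 2 min.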

| Structure (SMILES) | activity change, negative = inhibition | Potency |
| --- | --- | --- |
| CN[C@@H]1[C@@H](O)[C@@H](O[C@@H]2[C@H](O)[C@H](O[C@H]3OC(CN)=CC[C@H]3N)[C@@H](N)C[C@H]2N)OCC1(C)O (stereo partly drawn) | 1.94% [at 35.3 µM] |  |
| O=C(COCCOCCOCC(=O)Nc1c(I)cc(I)c(C(=O)O)c1I)Nc1c(I)cc(I)c(C(=O)O)c1I | 0.015% [at 35.3 µM] |  |
| CCC(=O)OCCC(C)CCC=C(C)C (stereo not drawn) | -3.75% |  |
| CN=C(NC#N)NCCSCc1csc(N=C(N)N)n1 | 5.78% [at 35.3 µM] |  |
| Cc1nc([N+](=O)[O-])cn1-c1ccc([N+](=O)[O-])cc1 | 1.4% [at 35.3 µM] |  |
| CCCO | 2.39% |  |
| CCN(CCC#N)c1ccccc1 | -7.74% |  |
| C=CCOC(=O)c1ccc(C(=O)OCC=C)c(C(=O)OCC=C)c1 | -28.4% |  |
| C=COCCOCCOC=C | 1.46% |  |
| C1CCN2C[C@@H]3C[C@@H](CN4CCCC[C@@H]34)[C@H]2C1 | -14.8% [at 35.3 µM] |  |
| CC(=O)N1CCN(c2ccc(O)cc2)CC1 | 6.78% [at 35.3 µM] |  |
| CCOC(=O)CC#N | 0% |  |
| CCCCCCCCCCCCCCCC(=O)NCCO | 1.86% [at 35.3 µM] |  |
| Cc1nc2n(c(=O)c1CCN1CCC(C(=O)c3ccc(F)cc3)CC1)CCS2 |  | 9.52 µM (active) |
| CCCCCCCCCOCC1CO1 (stereo not drawn) | -3.73% |  |
| CN(C1CCCCC1)S(=O)(=O)c1ccccc1N | 1.36% |  |
| CNC(=O)C(c1ccccc1)c1ccccc1 | 2.45% |  |
| COc1ccc(NS(=O)(=O)c2ccc(N)cc2)nn1 | 7.47% [at 35.3 µM] |  |
| O=CO | -0.636% [at 6.97 µM] |  |

| Structure (SMILES) | activity change, negative = inhibition | Potency |
| --- | --- | --- |
| CCN(Cc1cccc(S(=O)(=O)O)c1)c1ccccc1 | 1.49% |  |
| O=S(=O)(O)c1cc(O)ccc1O | 0.358% |  |
| CCOc1ccc(NC(=O)OC(C)C)cc1OCC | 9.52% |  |
| CC(C)c1ccccc1O | 3.94% |  |
| CCCCC(CC)CNC(=O)CC(C)OC(=O)CCC(=O)O (stereo not drawn) | -1.83% [at 35.3 µM] |  |
| c1ccc(CNc2ncnc3nc[nH]c23)cc1 | 5.05% |  |
| Cc1ncc([N+](=O)[O-])n1CC(O)CCl (stereo not drawn) | -1.25% [at 35.3 µM] |  |
| C=CCOCC(O)CCl (stereo not drawn) | -0.539% |  |
| CCOC(=O)C(=O)c1csc(NC=O)n1 | 5.25% [at 35.3 µM] |  |
| C=CCOc1c(Br)cc(Br)cc1Br | -2.95% |  |
| Cc1nc2ccccc2c(=O)o1 | 1.34% |  |
| CCN(CC)C(=O)C1CN2CCc3cc(OC)c(OC)cc3C2CC1OC(C)=O (stereo not drawn) | 2.41% [at 35.3 µM] |  |
| Cc1ccc2c(c1)c1c3n2CCNC3CCC1 (stereo not drawn) | -20.7% [at 35.3 µM] |  |
| O=C(O)c1ccccc1C(=O)OCc1ccccc1 | -2.46% |  |
| CCN(CCO)c1cccc(C)c1 | -4.73% |  |
| CCS(=O)(=O)CCn1c([N+](=O)[O-])cnc1C | 0.255% [at 35.3 µM] |  |
| CC1CCC(C(C)(C)S)C(=O)C1 (stereo not drawn) | -6.04% |  |
| Oc1ccccc1Cc1ccccc1O | 1.64% |  |

— PubChem BioAssay (Tox21)
